Results from PMC11006913.

Columns and labels:
Assay in all cases: PBM; 200 nM protein, PBS
Settings in all cases: dsDNA, one strand shown
HOXB6 [1] = target: HOXB6 (Homo sapiens, UniProt P17509 132-218, K202E)
HOXB6 [2] = target: HOXB6 (Homo sapiens, UniProt P17509 132-218)
ALX4 = ALX4 (Homo sapiens, UniProt Q9H161 200-286, Q225E)
HOXC9 = HOXC9 (Homo sapiens, UniProt P31274 178-260, R222W)
SIX6 = target: T1, SIX6 (Homo sapiens, UniProt O95475 114-200, T165G)
T1 sequence: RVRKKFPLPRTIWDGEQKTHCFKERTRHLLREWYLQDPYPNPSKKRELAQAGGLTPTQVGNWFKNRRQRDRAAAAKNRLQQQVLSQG

HOXB6 (Homo sapiens, UniProt P17509 132-218), sequence (P17509 132-218): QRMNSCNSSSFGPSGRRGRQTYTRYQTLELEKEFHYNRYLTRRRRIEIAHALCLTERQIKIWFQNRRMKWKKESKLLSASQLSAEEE
ALX4, sequence (Q9H161 200-286 Q225E): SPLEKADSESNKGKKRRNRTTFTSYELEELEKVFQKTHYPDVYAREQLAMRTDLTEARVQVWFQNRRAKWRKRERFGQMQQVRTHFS
HOXB6 (Homo sapiens, UniProt P17509 132-218, K202E), sequence (P17509 132-218 K202E): as the sequence (P17509 132-218) above, with K71E counted along it
HOXC9, sequence (P31274 178-260 R222W): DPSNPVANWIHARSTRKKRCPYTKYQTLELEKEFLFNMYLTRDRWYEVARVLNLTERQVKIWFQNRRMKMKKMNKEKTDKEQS

Question: Which binding signal (HOXB6 [1]) does the source give for CCCTGGGA here?
Answer: 8.98 upbm affinity estimate (log intensity, higher = more binding, comparable within an allelic series)

Question: What about the binding signal (HOXB6 [2]) of the same sequence?
Answer: 8.98 upbm affinity estimate (log intensity, higher = more binding, comparable within an allelic series)

Question: Which binding signal (ALX4) does the source give for AATAAAAG here?
Answer: 10.4 upbm affinity estimate (log intensity, higher = more binding, comparable within an allelic series)

Question: And the binding signal (HOXC9)?
Answer: 11 upbm affinity estimate (log intensity, higher = more binding, comparable within an allelic series)

Question: What does the source list for AAGTACGA?
Answer: binding signal (HOXB6 [1]): 9.65 upbm affinity estimate (log intensity, higher = more binding, comparable within an allelic series); binding signal (HOXB6 [2]): 10.3 upbm affinity estimate (log intensity, higher = more binding, comparable within an allelic series)

Question: Which results are given for GATGCCCC?
Answer: binding signal (HOXB6 [1]): 9.11 upbm affinity estimate (log intensity, higher = more binding, comparable within an allelic series); binding signal (HOXB6 [2]): 8.96 upbm affinity estimate (log intensity, higher = more binding, comparable within an allelic series)

Question: Which results are given for GCTGGCTA?
Answer: binding signal (HOXB6 [1]): 9.09 upbm affinity estimate (log intensity, higher = more binding, comparable within an allelic series); binding signal (HOXB6 [2]): 9 upbm affinity estimate (log intensity, higher = more binding, comparable within an allelic series)

Question: Which results are given for CGGTGTGC?
Answer: binding signal (HOXB6 [1]): 9.02 upbm affinity estimate (log intensity, higher = more binding, comparable within an allelic series); binding signal (HOXB6 [2]): 8.92 upbm affinity estimate (log intensity, higher = more binding, comparable within an allelic series)

Question: AATAAATA was tested. Which binding signal (ALX4) did it give?
Answer: 11 upbm affinity estimate (log intensity, higher = more binding, comparable within an allelic series)

Question: What about the binding signal (HOXC9) of the same sequence?
Answer: 11 upbm affinity estimate (log intensity, higher = more binding, comparable within an allelic series)

Question: What does the source list for CGGCGCGC?
Answer: binding signal (HOXB6 [1]): 9.13 upbm affinity estimate (log intensity, higher = more binding, comparable within an allelic series); binding signal (HOXB6 [2]): 9.19 upbm affinity estimate (log intensity, higher = more binding, comparable within an allelic series)

Question: How did the binding signal (HOXB6 [1]) turn out when CCAATTTC was run?
Answer: 9.48 upbm affinity estimate (log intensity, higher = more binding, comparable within an allelic series)

Question: And the binding signal (HOXB6 [2])?
Answer: 10.1 upbm affinity estimate (log intensity, higher = more binding, comparable within an allelic series)

Question: With GGCTCGAC as the sequence, how does the binding signal (HOXB6 [1]) read?
Answer: 9.13 upbm affinity estimate (log intensity, higher = more binding, comparable within an allelic series)

Question: What about the binding signal (HOXB6 [2]) of the same sequence?
Answer: 8.81 upbm affinity estimate (log intensity, higher = more binding, comparable within an allelic series)

Question: Which binding signal (HOXB6 [1]) does the source give for CCTCGGAC here?
Answer: 9.1 upbm affinity estimate (log intensity, higher = more binding, comparable within an allelic series)

Question: What about the binding signal (HOXB6 [2]) of the same sequence?
Answer: 8.96 upbm affinity estimate (log intensity, higher = more binding, comparable within an allelic series)

Question: Which binding signal (HOXB6 [1]) does the source give for CCGACTCC here?
Answer: 9.11 upbm affinity estimate (log intensity, higher = more binding, comparable within an allelic series)

Question: And the binding signal (HOXB6 [2])?
Answer: 9.01 upbm affinity estimate (log intensity, higher = more binding, comparable within an allelic series)

Question: Which results are given for GCCGCCCA?
Answer: binding signal (HOXB6 [1]): 8.98 upbm affinity estimate (log intensity, higher = more binding, comparable within an allelic series); binding signal (HOXB6 [2]): 8.99 upbm affinity estimate (log intensity, higher = more binding, comparable within an allelic series)

Question: Which binding signal (HOXB6 [1]) does the source give for GAGGGGCA here?
Answer: 9.15 upbm affinity estimate (log intensity, higher = more binding, comparable within an allelic series)

Question: What about the binding signal (HOXB6 [2]) of the same sequence?
Answer: 9.24 upbm affinity estimate (log intensity, higher = more binding, comparable within an allelic series)

Question: For GCGCTCCC, which binding signal (HOXB6 [1]) is on record?
Answer: 9.05 upbm affinity estimate (log intensity, higher = more binding, comparable within an allelic series)

Question: What about the binding signal (HOXB6 [2]) of the same sequence?
Answer: 8.94 upbm affinity estimate (log intensity, higher = more binding, comparable within an allelic series)

Question: Which binding signal (HOXB6 [1]) does the source give for TAGAATGA here?
Answer: 9.57 upbm affinity estimate (log intensity, higher = more binding, comparable within an allelic series)

Question: What about the binding signal (HOXB6 [2]) of the same sequence?
Answer: 10.3 upbm affinity estimate (log intensity, higher = more binding, comparable within an allelic series)

Question: What does the source list for GGGCCCCA?
Answer: binding signal (HOXB6 [1]): 8.9 upbm affinity estimate (log intensity, higher = more binding, comparable within an allelic series); binding signal (HOXB6 [2]): 8.9 upbm affinity estimate (log intensity, higher = more binding, comparable within an allelic series)

Question: What does the source list for GGGTCCGA?
Answer: binding signal (HOXB6 [1]): 9.03 upbm affinity estimate (log intensity, higher = more binding, comparable within an allelic series); binding signal (HOXB6 [2]): 9.07 upbm affinity estimate (log intensity, higher = more binding, comparable within an allelic series)

Question: For AATAAATC, which binding signal (ALX4) is on record?
Answer: 10.8 upbm affinity estimate (log intensity, higher = more binding, comparable within an allelic series)

Question: Which binding signal (SIX6) does the source give for AGACACCC here?
Answer: 10.5 upbm affinity estimate (log intensity, higher = more binding, comparable within an allelic series)

Question: Which results are given for AAGGGAGC?
Answer: binding signal (HOXB6 [1]): 9.01 upbm affinity estimate (log intensity, higher = more binding, comparable within an allelic series); binding signal (HOXB6 [2]): 8.99 upbm affinity estimate (log intensity, higher = more binding, comparable within an allelic series)
